compound: COc1cccc(CN(C)C(=O)CCl)c1; assay: log2 ratio of Biotin-Ahx-Ub-VS probe labelling (compound/DMSO); higher = less target engagement, active = hit call of the paper (q ≤ 0.05, log2 ratio ≤ -1); settings: compound concentration: 50uM; treatment time: 3 h
Description: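 Round 2 competitive ABPP in HEK293T lysate. Compounds were tested at 50 and 200 µM for 3 h, followed by Biotin-Ahx-Ub-VS enrichment and diaPASEF LC-MS/MS. Values are the average log2 ratio (compound/DMSO) from an unpaired t-test (n=3 treated, n=26 DMSO).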

Chain of UniProt Q9NP73 (Q9NP73 whole entry): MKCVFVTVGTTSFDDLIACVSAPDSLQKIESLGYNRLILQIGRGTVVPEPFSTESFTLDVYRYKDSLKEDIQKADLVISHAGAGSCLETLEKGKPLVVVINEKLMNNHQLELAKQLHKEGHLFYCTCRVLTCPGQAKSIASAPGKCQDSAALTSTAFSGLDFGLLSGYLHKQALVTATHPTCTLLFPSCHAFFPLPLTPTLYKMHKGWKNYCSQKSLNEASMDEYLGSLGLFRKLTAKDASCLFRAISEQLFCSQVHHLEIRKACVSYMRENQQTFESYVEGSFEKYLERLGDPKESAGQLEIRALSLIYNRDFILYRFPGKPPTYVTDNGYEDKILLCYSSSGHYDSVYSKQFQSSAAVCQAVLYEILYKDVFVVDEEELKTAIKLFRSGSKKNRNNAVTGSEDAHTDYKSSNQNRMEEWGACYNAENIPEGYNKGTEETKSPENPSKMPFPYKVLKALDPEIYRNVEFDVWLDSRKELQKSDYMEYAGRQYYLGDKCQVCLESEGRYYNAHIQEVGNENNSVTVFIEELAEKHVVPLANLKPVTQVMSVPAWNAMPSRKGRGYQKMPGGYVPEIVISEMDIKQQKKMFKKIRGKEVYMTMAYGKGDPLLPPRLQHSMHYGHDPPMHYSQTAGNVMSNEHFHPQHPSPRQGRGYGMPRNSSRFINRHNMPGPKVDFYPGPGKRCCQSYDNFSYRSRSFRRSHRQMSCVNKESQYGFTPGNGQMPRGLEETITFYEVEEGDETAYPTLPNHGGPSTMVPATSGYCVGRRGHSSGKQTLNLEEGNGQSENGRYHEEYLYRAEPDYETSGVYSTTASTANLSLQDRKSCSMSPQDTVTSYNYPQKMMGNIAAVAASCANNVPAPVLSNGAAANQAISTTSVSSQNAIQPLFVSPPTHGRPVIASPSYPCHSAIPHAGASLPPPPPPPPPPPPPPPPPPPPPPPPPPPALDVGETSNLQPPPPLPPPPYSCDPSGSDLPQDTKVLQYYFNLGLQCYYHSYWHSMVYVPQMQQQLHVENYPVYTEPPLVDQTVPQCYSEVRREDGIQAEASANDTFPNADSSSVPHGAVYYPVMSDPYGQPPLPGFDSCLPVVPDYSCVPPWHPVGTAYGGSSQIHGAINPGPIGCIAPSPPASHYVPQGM
Chain of UniProt Q5VVQ6 (Q5VVQ6 whole entry): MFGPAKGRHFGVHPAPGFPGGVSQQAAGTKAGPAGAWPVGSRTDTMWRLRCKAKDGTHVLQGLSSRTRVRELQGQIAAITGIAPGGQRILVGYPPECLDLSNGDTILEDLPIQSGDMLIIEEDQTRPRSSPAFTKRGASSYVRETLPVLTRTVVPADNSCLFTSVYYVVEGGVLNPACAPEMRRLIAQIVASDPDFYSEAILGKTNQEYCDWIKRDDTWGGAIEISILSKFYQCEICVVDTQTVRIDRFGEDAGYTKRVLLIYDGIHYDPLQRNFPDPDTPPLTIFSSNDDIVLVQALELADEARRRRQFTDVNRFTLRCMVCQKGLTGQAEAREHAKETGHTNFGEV
Chain of UniProt P51665 (P51665 whole entry): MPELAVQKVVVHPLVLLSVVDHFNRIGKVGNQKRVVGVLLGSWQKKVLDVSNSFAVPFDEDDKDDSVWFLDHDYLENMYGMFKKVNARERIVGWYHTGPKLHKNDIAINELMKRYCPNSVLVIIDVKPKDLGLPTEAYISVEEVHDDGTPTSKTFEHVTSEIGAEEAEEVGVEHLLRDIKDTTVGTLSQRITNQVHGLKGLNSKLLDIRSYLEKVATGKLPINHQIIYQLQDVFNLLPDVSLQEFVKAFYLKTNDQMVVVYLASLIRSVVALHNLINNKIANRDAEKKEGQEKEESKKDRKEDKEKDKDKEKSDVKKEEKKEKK
Chain of UniProt Q53GS9 (Q53GS9 whole entry): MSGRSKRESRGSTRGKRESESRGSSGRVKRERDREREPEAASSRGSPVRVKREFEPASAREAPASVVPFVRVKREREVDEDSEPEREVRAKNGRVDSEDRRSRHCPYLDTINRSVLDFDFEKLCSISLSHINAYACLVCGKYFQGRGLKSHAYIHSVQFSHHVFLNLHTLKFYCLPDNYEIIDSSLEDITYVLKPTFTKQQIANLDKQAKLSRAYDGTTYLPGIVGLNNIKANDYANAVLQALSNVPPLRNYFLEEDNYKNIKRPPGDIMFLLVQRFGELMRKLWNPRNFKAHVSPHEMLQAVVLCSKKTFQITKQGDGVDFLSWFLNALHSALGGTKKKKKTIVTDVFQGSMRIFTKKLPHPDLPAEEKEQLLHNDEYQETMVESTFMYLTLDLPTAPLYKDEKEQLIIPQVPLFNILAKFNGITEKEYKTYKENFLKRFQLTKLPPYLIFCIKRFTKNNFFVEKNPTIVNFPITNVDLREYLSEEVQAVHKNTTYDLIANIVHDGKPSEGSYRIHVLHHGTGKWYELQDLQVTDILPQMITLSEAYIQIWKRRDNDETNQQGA
Chain of UniProt O00487 (O00487 whole entry): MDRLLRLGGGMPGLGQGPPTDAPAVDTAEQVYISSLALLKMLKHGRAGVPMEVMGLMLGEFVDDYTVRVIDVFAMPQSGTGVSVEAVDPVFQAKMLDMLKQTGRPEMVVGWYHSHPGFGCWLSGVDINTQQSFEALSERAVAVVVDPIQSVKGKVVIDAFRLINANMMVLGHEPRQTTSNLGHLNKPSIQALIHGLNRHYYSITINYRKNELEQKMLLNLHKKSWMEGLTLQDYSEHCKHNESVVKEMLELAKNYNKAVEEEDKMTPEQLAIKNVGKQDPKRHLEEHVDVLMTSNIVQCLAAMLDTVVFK
Chain of UniProt P54252 (P54252 whole entry): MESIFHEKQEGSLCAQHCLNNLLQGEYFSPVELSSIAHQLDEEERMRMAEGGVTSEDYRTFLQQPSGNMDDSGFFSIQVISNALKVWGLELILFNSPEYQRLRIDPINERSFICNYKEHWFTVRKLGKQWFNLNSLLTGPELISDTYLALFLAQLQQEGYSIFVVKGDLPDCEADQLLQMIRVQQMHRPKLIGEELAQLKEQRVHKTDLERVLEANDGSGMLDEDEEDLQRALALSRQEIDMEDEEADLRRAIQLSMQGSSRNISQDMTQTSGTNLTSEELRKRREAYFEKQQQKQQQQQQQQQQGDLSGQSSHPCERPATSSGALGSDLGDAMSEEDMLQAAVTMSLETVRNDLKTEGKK
Chain of UniProt Q86UV5 (Q86UV5 whole entry): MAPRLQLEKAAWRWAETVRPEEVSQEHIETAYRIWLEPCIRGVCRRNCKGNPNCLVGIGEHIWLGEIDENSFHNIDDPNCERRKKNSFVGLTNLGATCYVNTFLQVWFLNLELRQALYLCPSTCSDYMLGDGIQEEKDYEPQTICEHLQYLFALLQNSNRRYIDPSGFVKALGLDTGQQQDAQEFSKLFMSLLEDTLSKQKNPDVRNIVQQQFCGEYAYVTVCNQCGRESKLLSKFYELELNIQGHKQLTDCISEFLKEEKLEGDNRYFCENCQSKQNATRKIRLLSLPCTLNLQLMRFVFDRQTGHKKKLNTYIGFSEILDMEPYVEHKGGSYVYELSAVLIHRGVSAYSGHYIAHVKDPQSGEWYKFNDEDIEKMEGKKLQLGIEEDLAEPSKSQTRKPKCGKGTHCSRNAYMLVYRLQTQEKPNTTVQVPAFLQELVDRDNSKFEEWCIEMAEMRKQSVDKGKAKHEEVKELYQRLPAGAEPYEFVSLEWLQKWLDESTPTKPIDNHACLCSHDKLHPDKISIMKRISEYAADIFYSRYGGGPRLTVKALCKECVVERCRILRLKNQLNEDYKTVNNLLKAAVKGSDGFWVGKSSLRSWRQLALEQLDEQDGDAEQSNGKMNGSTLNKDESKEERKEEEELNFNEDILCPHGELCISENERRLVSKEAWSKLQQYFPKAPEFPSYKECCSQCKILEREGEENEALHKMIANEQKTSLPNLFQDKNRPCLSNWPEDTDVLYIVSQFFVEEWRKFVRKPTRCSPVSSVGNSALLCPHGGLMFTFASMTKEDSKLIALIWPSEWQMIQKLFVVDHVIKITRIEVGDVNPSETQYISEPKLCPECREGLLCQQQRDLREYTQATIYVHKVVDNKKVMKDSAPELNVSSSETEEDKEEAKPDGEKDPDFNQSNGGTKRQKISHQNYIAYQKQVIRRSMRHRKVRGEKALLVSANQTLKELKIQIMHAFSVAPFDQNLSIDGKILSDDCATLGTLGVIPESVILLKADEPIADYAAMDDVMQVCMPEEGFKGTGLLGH
Chain of UniProt Q8TE49 (Q8TE49 whole entry): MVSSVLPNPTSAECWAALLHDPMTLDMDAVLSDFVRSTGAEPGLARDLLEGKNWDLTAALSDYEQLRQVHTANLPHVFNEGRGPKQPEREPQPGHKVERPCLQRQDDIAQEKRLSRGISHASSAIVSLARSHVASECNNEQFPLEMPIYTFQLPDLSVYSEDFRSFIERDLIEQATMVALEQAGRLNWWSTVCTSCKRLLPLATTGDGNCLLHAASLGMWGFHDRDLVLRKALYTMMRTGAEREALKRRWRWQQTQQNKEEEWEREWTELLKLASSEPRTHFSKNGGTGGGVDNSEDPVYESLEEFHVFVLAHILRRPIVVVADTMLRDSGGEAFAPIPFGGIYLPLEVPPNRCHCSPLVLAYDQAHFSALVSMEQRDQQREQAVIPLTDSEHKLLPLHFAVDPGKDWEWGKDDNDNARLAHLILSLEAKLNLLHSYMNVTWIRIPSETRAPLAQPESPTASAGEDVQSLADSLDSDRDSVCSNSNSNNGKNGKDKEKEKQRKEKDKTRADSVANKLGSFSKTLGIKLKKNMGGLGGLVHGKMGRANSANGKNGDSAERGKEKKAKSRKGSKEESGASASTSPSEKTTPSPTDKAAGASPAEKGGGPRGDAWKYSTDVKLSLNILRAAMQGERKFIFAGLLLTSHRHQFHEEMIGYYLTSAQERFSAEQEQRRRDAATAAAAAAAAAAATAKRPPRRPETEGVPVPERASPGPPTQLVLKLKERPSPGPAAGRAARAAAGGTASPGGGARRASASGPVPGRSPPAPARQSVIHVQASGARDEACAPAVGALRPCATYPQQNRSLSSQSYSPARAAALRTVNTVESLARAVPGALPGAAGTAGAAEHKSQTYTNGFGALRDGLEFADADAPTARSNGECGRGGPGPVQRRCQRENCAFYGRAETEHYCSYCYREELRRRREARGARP

log2 ratio of Biotin-Ahx-Ub-VS probe labelling, inactive:
USP39 (UniProt Q53GS9) -0.0648, UniProt Q8TE49 -0.097, UCHL3 (UniProt P15374) -0.285, USP12 (UniProt O75317) -0.38, USP14 (UniProt P54578) -0.0931, PSMD7 (UniProt P51665) 0.132, USP46 (UniProt P62068) -0.277, ATXN3 (UniProt P54252) -0.217, USP19 (UniProt O94966) -0.209, USP48 (UniProt Q86UV5) -0.144, USP34 (UniProt Q70CQ2) -0.106, ALG13 (UniProt Q9NP73) 0.312, YOD1 (UniProt Q5VVQ6) 0.0405, VCPIP1 (UniProt Q96JH7) -0.139, COPS5 (UniProt Q92905) -0.236, UniProt O00487 -0.186, USP24 (UniProt Q9UPU5) 0.0304, USP22 (UniProt Q9UPT9) 0.0954, USP15 (UniProt Q9Y4E8) -0.185, FAM105A (UniProt Q9NUU6) -0.133

same assay, conditions: compound concentration: 200uM; treatment time: 3 h

log2 ratio of Biotin-Ahx-Ub-VS probe labelling, inactive:
USP39 (UniProt Q53GS9) -0.162, UniProt Q8TE49 -0.652, UCHL3 (UniProt P15374) -0.275, USP12 (UniProt O75317) 0.0984, USP14 (UniProt P54578) -0.202, PSMD7 (UniProt P51665) -0.458, USP46 (UniProt P62068) -0.261, ATXN3 (UniProt P54252) -0.786, USP19 (UniProt O94966) -0.661, USP48 (UniProt Q86UV5) -0.273, USP34 (UniProt Q70CQ2) -0.024, ALG13 (UniProt Q9NP73) 0.0712, YOD1 (UniProt Q5VVQ6) -0.24, VCPIP1 (UniProt Q96JH7) -0.277, COPS5 (UniProt Q92905) -0.578, UniProt O00487 -0.459, USP24 (UniProt Q9UPU5) -0.88, USP22 (UniProt Q9UPT9) -0.231, USP15 (UniProt Q9Y4E8) -0.33, FAM105A (UniProt Q9NUU6) 0.096
